PubChem BioAssay (Tox21)
Inconclusive results are not listed. A call without a number means that no potency is given here. Activity calls are given as the source filed them. Calls come from the whole dose curve; as a rule, active = well fitted cell-killing curve with a large enough effect in the repeat runs; inconclusive = weak or mixed curves, or effect the other way; inactive = no such curve, though single readings can be large or run the other way.

Assay: qHTS assay to identify small molecule antagonists of the glucocorticoid receptor (GR) signaling pathway - cell viability counter screen (AID 720693); note: nearly all actives have a fitted effect of over 55% in size
Conditions: GR-bla HeLa viability, CellTiter-Glo luminescence, 18 h, with 5 nM dexamethasone present; series mostly up to 58.5 µM
Potency is the fitted concentration of half-maximal effect.

| Structure (SMILES) | Potency |
| --- | --- |
| CCCCCCCCCCCCN(CCO)CCO | 34.5 µM (active) |
| CCCCNc1c(C(=O)OCC)c(C)nc2c1cnn2CC | inactive |
| CCCCCCCCCCCCCCCC | inactive |
| Oc1ccc(-c2ccccc2)c(Cl)c1 | inactive |
| S=C(SSSSSSC(=S)N1CCCCC1)N1CCCCC1 | inactive |
| COc1cccc(CCc2ccccc2OCC(CN(C)C)OC(=O)CCC(=O)O)c1 (stereo not drawn) | inactive |
| Cc1cc2c(C(C)C)c(O)c(O)c(C=O)c2c(O)c1-c1c(C)cc2c(C(C)C)c(O)c(O)c(C=O)c2c1O | 9.52 µM (active) |
| ClC/C=C\CCl | inactive |
| O=S(=O)(O)CCCN1CCOCC1 | inactive |
| CC(=O)Nc1ccc(O)cc1 | inactive |
| CO[C@H]1C=CO[C@@]2(C)Oc3c(C)c(O)c4c(O)c(cc(O)c4c3C2=O)NC(=O)/C(C)=C\C=C/[C@H](C)[C@H](O)[C@@H](C)[C@@H](O)[C@@H](C)[C@H](OC(C)=O)[C@@H]1C | inactive |
| CNC(=S)NN | inactive |
| CNC(=O)c1cc(Oc2ccc(NC(=O)Nc3ccc(Cl)c(C(F)(F)F)c3)cc2)ccn1 | 19 µM (active) |
| Cc1cccc(Br)c1 | inactive |
| CC1=C(/C=C/C(C)=C/C=C/C(C)=C/C(=O)Nc2ccc(O)cc2)C(C)(C)CCC1 | 44.8 µM (active) |
| CC(C)=C1CC[C@@H](C)CC1=O | inactive |
| O=C1c2c(O)ccc([N+](=O)[O-])c2C(=O)c2c([N+](=O)[O-])ccc(O)c21 | 8.63 µM (active) |
| COc1cc(C(C)C)c2c(c1)S(=O)(=O)N(COc1cc(=O)n3cccc(OCCN4CCCCC4)c3n1)C2=O | inactive |
